Compound activity deposited in PubChem BioAssay by National Center for Advancing Translational Sciences (NCATS).
Rows were chosen to be rich in hits. Some 0.79% of all compounds tested hit in one or more screens of this group.
AmpC no deterg: blocks E. coli AmpC beta-lactamase in detergent-free assay; AmpC nitrocefin hydrolysis, absorbance 480 nm, 0.0001% Triton; Potency, µM (titrated, usually from 57.1 µM), for inactives: top-dose activity change, negative = inhibition, most hits filed as inhibitors; 0.52% of 330,000 active; P00811;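 further: plate controls were no compound for no effect and no enzyme for full effect; nearly all actives have a fitted effect of over 20% in size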
Target sequence (P00811 whole entry, looked up): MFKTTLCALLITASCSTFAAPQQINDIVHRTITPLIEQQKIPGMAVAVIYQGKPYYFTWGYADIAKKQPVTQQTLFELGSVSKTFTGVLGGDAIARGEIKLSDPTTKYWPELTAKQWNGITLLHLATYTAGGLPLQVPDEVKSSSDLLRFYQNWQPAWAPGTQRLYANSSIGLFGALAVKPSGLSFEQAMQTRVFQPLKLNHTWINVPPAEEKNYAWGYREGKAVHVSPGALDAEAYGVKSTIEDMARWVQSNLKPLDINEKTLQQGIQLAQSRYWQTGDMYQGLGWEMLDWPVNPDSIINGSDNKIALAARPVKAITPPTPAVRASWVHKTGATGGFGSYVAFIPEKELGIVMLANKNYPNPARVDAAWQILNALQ
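20 mM phosphate pH 7.0 + 0.01% (detergent screen) or 0.0001% Triton X-100; 5.3 nM AmpC reagent; cpd preinc 15 min RT; nitrocefin (800 uM stock) to start; A480 q20 s × 4 min; Activity was normalised to no-enzyme and no-compound control wells.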
AMA1-RON2 inh: AMA1-RON2 (P. falciparum) interaction inhibition; 0.2% of 360,000 active; Potency, µM (top dose mostly 58.2 µM), without a hit: at the top dose activity change, negative = inhibition, usual class: inhibitors; AlphaScreen AMA1-biotinylated RON2 peptide binding;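 further: 0% = vehicle wells and -100% = peptide control; nearly all actives have a fitted effect of over 45% in size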
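AMA1 (3D7) with his tag at 25 nM final met compounds first, then biotinylated RON2 peptide at 25 nM; detection used donor plus acceptor beads, 10 µg/mL apiece, read by AlphaScreen after 30 min at room temperature.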
RE007 growth inh: less growth of the S. pombe RE007 Vpr strain | S. pombe RE007 Vpr strain, BacTiter-Glo ATP luminescence, 24 h | Potency, µM (series often up to 92.2 µM), for inactives: at the top dose activity change, negative = less growth, most hits filed as inhibitors | 0.21% of 360,000 active; active means well fitted falling curve with a large enough effect; inconclusive means small, poorly fitted or top-dose-only effect; inactive means no such curve, though single readings can be large or run the other way; further: nearly all actives have a fitted effect of over 50% in size
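Fission yeast strain RE007, carrying one chromosomally integrated HIV-1 vpr copy, was seeded at OD 0.01 in PMG+AL medium with 23 nL pinned compound. After 24 h at 30 °C and 99% humidity, viability was read by BacTiter-Glo luminescence.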
AmpC detergent: blocks E. coli AmpC beta-lactamase in detergent assay. 0.041% of 370,000 active. AmpC hydrolysis of nitrocefin, absorbance 480 nm, 0.01% Triton. Potency, µM (titrated, usually from 114 µM), without a hit: at the top dose activity change, negative = inhibition, actives largely listed as inhibitors;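 further: 0% = no-compound wells and -100% = no-enzyme wells; nearly all actives have a fitted effect of over 25% in size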
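20 mM phosphate pH 7.0 + 0.01% (detergent screen) or 0.0001% Triton X-100; 5.3 nM AmpC reagent; cpd preinc 15 min RT; nitrocefin (800 uM stock) to start; A480 q20 s × 4 min; Activity was normalised to no-enzyme and no-compound control wells.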
Numbers without * were called inactive; ? = inconclusive; · = no result shown; ! = a repeat was not active; [ ] = remark or other dose. Unless noted, the call rests on the fitted dose curve; in most records, active means well fitted curve in the direction sought with a large enough effect; inconclusive means small, poorly fitted or top-dose-only effect, or another doubt; inactive means no such curve, though single readings can be large; an effect the other way counts as inactive or inconclusive. Unless noted, on the % scale 0 is the no-effect control and ±100 the full control effect; potency means the concentration at half of the fitted maximal effect.

SMILES	AmpC no deterg	AMA1-RON2 inh	RE007 growth inh	AmpC detergent
O=C(/C=C/c1ccc(Cl)cc1)c1cccnc1	-17%	-24%	28µM*	-17%
CN(C)[C@@H]1C(=O)C(C(N)=O)=C(O)[C@@]2(O)C(=O)C3=C(O)c4c(O)cccc4[C@@](C)(O)C3[C@H](O)C12 (some centres not stated)	-33%	1.4µM*!	0%	?
COc1ccc(NC(=O)Cc2c[nH]c3ccccc23)cc1S(=O)(=O)N1CCCCC1	14µM*	-12%	12%	-4%
O=C(N/N=C/c1cccs1)c1cccc(S(=O)(=O)Nc2ccc(Cl)cc2)c1	14µM*	1%	1%	-12%
CC(=O)Nc1cccc(NC(=O)CSc2nccn2C2CCCC2)c1	·	·	·	7%
Cc1ccc(NS(=O)(=O)c2cccc(C(=O)NNC(=O)c3cccn3C)c2)c(C)c1	16µM*	40%	0%	1%
CCc1ccc(C(c2ccccc2)c2c(C)[nH]c3ccccc23)s1 (configuration not stated)	·	·	·	2%
O=C1c2ccccc2C(Nc2ccccc2)N1Cc1ccc2c(c1)OCO2 (configuration not stated)	-26%	?	4%	9%
O=C(O)c1ccc2c(c1)C(=O)N(c1ccc([N+](=O)[O-])cn1)C2=O	0%	-1%	5%	?
Cc1ccc(S(=O)(=O)NCCSc2nnnn2-c2ccc(C(N)=O)cc2)cc1	10µM*	1%	-10%	?
COC(=O)c1cccnc1SCc1ccccc1	-16%	21%	-16%	-13%
CCCc1ccc(OCC(=O)Nc2sc(C(=O)OCC)c(C)c2C(=O)OCC)cc1	·	·	·	16%
O=c1c2c3c(sc2[nH]c(=S)n1Cc1ccco1)CCC3	20µM*	109%	-6%	3%
CCOc1ccc(N(CC(=O)Nc2cccc(OC)c2)S(=O)(=O)c2c(C)noc2C)cc1	18µM*	-4%	6%	?
Cn1c(SCC(=O)NCc2ccco2)nnc1-c1c[nH]c2ccccc12	-17%	15%	-13%	?
COc1cc(/C=C2\SC(=O)N(c3ccccc3Cl)C2=O)cc([N+](=O)[O-])c1O	-43%	-29%	35µM*	3%
CCCCn1nc2cc(C(=O)NCc3cc(C(F)(F)F)cc(C(F)(F)F)c3)ccc2c1OC	5.6µM*	-3%	8%	1%
Cc1cc(N2C(=O)CC(N3CCC(n4c(=O)[nH]c5ccccc54)CC3)C2=O)no1 (configuration not stated)	-20%	11%	?	-4%
Nc1cc2nc3ccccc3oc-2cc1=O	-43%	-3%	63µM*	-3%
Cc1nc(S/C(=C\c2ccc(-c3ccc(C(=O)O)c(Cl)c3)o2)C(=O)O)n[nH]1	-35%	18µM*	20%	-3%
Fc1ccc(Nc2c3c(nc4nncn24)CCC3)cc1	·	·	·	-1%
Cc1ccc(NC(=O)c2cc(-c3ccc(C)o3)nc3ccccc23)cc1	5%	-3%	25µM*	2%
CC(=O)N1CCc2c(sc3c2c(=O)n(-c2ccc(C)cc2)c(=O)n3Cc2c(F)cccc2Cl)C1	·	·	·	-1%
CC(=O)c1cccc(NC(=O)c2nc(-c3ccc(C)cc3)n3c2CCCCC3)c1	·	·	·	-4%
N#Cc1ccc2c(=O)n(-c3ccccc3)sc2c1	·	5%	10µM*	·
SMILES	AmpC no deterg	AMA1-RON2 inh	RE007 growth inh	AmpC detergent
Cc1[nH]c2ccccc2c1CC#N	-17%	-1%	29%	-9%
COc1ccc(N=C2C(=Nc3ccc(OC)cc3)N(c3ccc(OC)cc3)C(=S)N2C)cc1	11%	6.7µM*	7%	2%
O=S(=O)(NN1CCOCC1)c1ccc(Br)cc1	-15%	3%	-2%	4%
C=CCNc1nc(C(=O)OCC(=O)c2ccc(C)c([N+](=O)[O-])c2)cs1	20µM*	33%	-16%	2%
CCN(CC)c1ccc(N)cc1	-6%	11µM*	-28%	-3%
Cc1cc(-c2cc(-c3ccc(Cl)cc3)nc(N)c2C#N)co1	-37%	6%	45µM*	1%
CCCOc1cccc(-c2cc(C(=O)NN)c3ccccc3n2)c1	10µM*	44%	0%	-13%
COc1ccc(NC(=O)Cc2csc(NC(=O)Nc3ccccc3OC)n2)cc1	·	0%	0%	·
O=C(OCn1ncc(Br)c(Br)c1=O)c1ccc(F)cc1	-49%	-9%	?	-14%
CC(C)c1nnc(N2C(=O)c3oc4ccccc4c(=O)c3C2c2ccccc2F)s1 (configuration not stated)	·	·	·	22%
CC1(C)C2CC=C(/C=N/NC(=O)c3ccccc3O)C1C2 (configuration not stated)	11µM*	?	-7%	-10%
Cc1nc(S/C(=C\c2ccc(OCc3ccccc3Cl)cc2)C(=O)O)n[nH]1	-24%	-2%	4%	-9%
O=C(Nc1ccc(Nc2ccccc2)cc1)c1ccc(Br)cc1	-17%	-2%	-2%	?
CC1=NN(c2ccc([N+](=O)[O-])cc2)C(=O)/C1=C\N(C)C	-26%	-4%[2.32 µM]	6.3µM*	?
COc1ccc(Cc2nc3c4cnn(-c5ccccc5Br)c4ncn3n2)cc1	·	·	·	12%
O=C(/C=C/c1ccccc1Cl)c1cccnc1	-9%	-2%	?	4%
Cc1ccc(NC(=S)Nc2nc(CC(=O)Nc3ccccc3)cs2)cc1	14µM*	65%	-14%	-2%
Nc1ccc(N(CCO)CCO)cc1	-13%	-23%	-11%	6%
CN(C)c1ccc(N=Nc2ccc(C(=O)O)cc2)cc1	-4%	1%	7%	2%
O=c1c2ccccc2sn1-c1ccccc1F	·	0%	35µM*	·
Cc1ccc(-c2cc(C(=O)Nc3cccnc3)c3ccccc3n2)o1	2%	36%	1%	-13%
O=C(OCC(=O)N1CCCc2ccccc21)c1cc(Cl)ccc1O	4%	1%	6%	-9%
Cc1ccc(-n2sc3ccccc3c2=O)cc1S(=O)(=O)N1CCCCC1	-54%	-10%	16µM*	-13%
O=C(CSc1ccc(-c2nc3ccccc3[nH]2)cn1)Nc1ccc2c(c1)OCCO2	0.56µM*	-2%	-2%	-3%
COc1ccc(NC(=O)Cn2nc(C)c3nn(-c4ccc(Cl)cc4)c(C)c3c2=O)cc1	·	·	·	4%
SMILES	AmpC no deterg	AMA1-RON2 inh	RE007 growth inh	AmpC detergent
COc1nc(Cl)cn(-c2ccc(C)cc2)c1=O	-10%	11%	11%	-3%
Cc1ccc(-c2cc(-c3ccc(Cl)cc3)c(C#N)c(N)n2)o1	-49%	30%	-20%	-1%
O=c1c2ccccc2nc(/C=C/c2cccnc2)n1Cc1ccccc1	26%	32µM*	7%	-6%
CCOC(=O)c1cc2c(=O)n3ccccc3nc2n(CC2CCCO2)c1=NC(=O)c1ccccc1OCC (configuration not stated)	·	·	·	1%
Cc1ccc(S(=O)(=O)NCCSc2nnnn2-c2ccc(Cl)c(C(=O)O)c2)cc1	·	·	·	-4%
Cc1cccc(C(=O)Nc2cccc(NC(=O)c3ccccc3)c2)c1	22µM*	-10%	2%	3%
